Records with an inconclusive call do not appear. The source made the active and inactive calls.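 The calls were made as follows: active = compounds whose fitted half-maximal signal loss occurs at or below twice the top dose at every exposure time; inconclusive = exposure times disagree on the call; inactive = the rest.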

The source of these data is PubChem BioAssay AID720610 (Broad Institute, 2013).

The nature of the experiment: HeLa cell viability by resazurin reduction, late-stage follow-up, mechanism study for HRAS target identification, Alamar Blue fluorescence, 8-48 h, dry powder (AID 720610). In general terms: Alamar Blue is a resazurin reagent that responds to reducing activity.

Consider `CCC(=O)N(c1ccc(OC)c(Cl)c1)C(C(=O)NCCc1ccccc1)c1cccs1` (configuration not stated), for which the result was inactive.
The result for `Cc1onc(C(=O)N2CCN(C(c3ccncc3)c3ccncc3)CC2)c1[N+](=O)[O-]` reads “inactive”.
